Results: PubChem BioAssay AID1159580 (chemical genetic matrix, 2015)
The campaign covered roughly 5,500 compounds. About 2,000 (36%) were called active. Not shown: some 18% with an inconclusive outcome. No stated cut-off is given here; in the data, active means normalized growth mostly below about 0.91 (no sharp cut-off); inconclusive means no clear call, values can overlap the other calls; inactive means mostly above about 0.92. The list shows a part of the results.

Assay: chemical genetic growth profiling, strain panel (AID 1159580);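 further: tested at 20 µM; growth read once vehicle control cultures reached saturation at 30 °C; 1 = growth at the plate median or of vehicle wells; lower values mean less growth of the strain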
Details: growth OD

Measured: normalized growth

COc1ccc2c(c1OC)C(=O)O[C@H]2[C@H]1c2cc3c(cc2CCN1C)OCO3
inactive: S. cerevisiae deletion strains, locus YJR075W, strain HOC1, active compounds read low 1 | S. cerevisiae deletion strains, locus YKL009W, strain mrt4, active compounds read low 1.03 | S. cerevisiae deletion strains, locus YKL068W, active compounds read low 1 | S. cerevisiae deletion strains, locus YKL085W, strain MDH1 (second series), active compounds read low 1 | S. cerevisiae deletion strains, locus YKL085W, strain MDH1, active compounds read low 1 | S. cerevisiae deletion strains, locus YKL160W, strain elf1, active compounds read low 0.994 | S. cerevisiae deletion strains, locus YKL190W, strain CNB1, active compounds read low 1 | S. cerevisiae deletion strains, locus YKR001C, strain vps1, active compounds read low 1.03 | S. cerevisiae deletion strains, locus YKR026C, strain gcn3, active compounds read low 1.01 | S. cerevisiae deletion strains, locus YKR091W, strain srl3, active compounds read low 0.99 | S. cerevisiae deletion strains, locus YLL001W, strain dnm1, active compounds read low 0.998 | S. cerevisiae deletion strains, locus YLL026W, active compounds read low 1 | S. cerevisiae deletion strains, locus YLL041C, strain sdh2, active compounds read low 1 | S. cerevisiae deletion strains, locus YLR027C, strain aat2, active compounds read low 1 | S. cerevisiae deletion strains, locus YLR039C, strain RIC1, active compounds read low 1.04 | S. cerevisiae deletion strains, locus YLR058C, strain SHM2, active compounds read low 1 | S. cerevisiae deletion strains, locus YLR102C, strain apc9, active compounds read low 1.01 | S. cerevisiae deletion strains, locus YLR113W, strain HOG1, active compounds read low 1.05 | S. cerevisiae deletion strains, locus YLR221C, strain rsa3, active compounds read low 0.998 | S. cerevisiae deletion strains, locus YLR258W, strain gsy2, active compounds read low 1.01 | S. cerevisiae deletion strains, locus YLR262C, strain YPT6 (second series), active compounds read low 1.01 | S. cerevisiae deletion strains, locus YLR262C, strain YPT6, active compounds read low 1.03 | S. cerevisiae deletion strains, locus YLR268W, strain sec22, active compounds read low 1.01 | S. cerevisiae deletion strains, locus YLR320W, strain mms22, active compounds read low 1 | S. cerevisiae deletion strains, locus YLR330W, strain CHS5, active compounds read low 1.01 | S. cerevisiae deletion strains, locus YLR342W, strain FKS1 (second series), active compounds read low 0.981 | S. cerevisiae deletion strains, locus YLR342W, strain FKS1, active compounds read low 0.996 | S. cerevisiae deletion strains, locus YLR357W, strain rsc2, active compounds read low 1.03 | S. cerevisiae deletion strains, locus YLR370C, strain arc18, active compounds read low 0.994 | S. cerevisiae deletion strains, locus YLR371W, strain rom2, active compounds read low 1.02 | S. cerevisiae deletion strains, locus YLR384C, strain iki3, active compounds read low 1 | S. cerevisiae deletion strains, locus YLR418C, strain cdc73, active compounds read low 1.03 | S. cerevisiae deletion strains, locus YML016C, strain PPZ1, active compounds read low 1 | S. cerevisiae deletion strains, locus YML032C, strain rad52, active compounds read low 1.01 | S. cerevisiae deletion strains, locus YML120C, strain ndi1, active compounds read low 0.987 | S. cerevisiae deletion strains, locus YML124C, strain tub3, active compounds read low 1.01 | S. cerevisiae deletion strains, locus YMR058W, strain fet3, active compounds read low 1 | S. cerevisiae deletion strains, locus YMR078C, strain ctf18, active compounds read low 1 | S. cerevisiae deletion strains, locus YMR125W, strain sto1, active compounds read low 0.991 | S. cerevisiae deletion strains, locus YMR129W, active compounds read low 0.998 | S. cerevisiae deletion strains, locus YMR205C, strain PFK2, active compounds read low 1 | S. cerevisiae deletion strains, locus YMR223W, strain ubp8, active compounds read low 1 | S. cerevisiae deletion strains, locus YMR231W, strain pep5, active compounds read low 0.999 | S. cerevisiae deletion strains, locus YMR263W, strain SAP30, active compounds read low 1 | S. cerevisiae deletion strains, locus YMR307W, strain GAS1, active compounds read low 1.05 | S. cerevisiae deletion strains, locus YNL067W, strain RPL9B, active compounds read low 0.979 | S. cerevisiae deletion strains, locus YNL071W, strain lat1, active compounds read low 0.994 | S. cerevisiae deletion strains, locus YNL128W, strain TEP1, active compounds read low 0.984 | S. cerevisiae deletion strains, locus YNL153C, strain GIM3, active compounds read low 1 | S. cerevisiae deletion strains, locus YNL183C, strain NPR1, active compounds read low 0.979 | S. cerevisiae deletion strains, locus YNL209W, strain ssb2, active compounds read low 1 | S. cerevisiae deletion strains, locus YNL233W, strain BNI4, active compounds read low 1.01 | S. cerevisiae deletion strains, locus YNL248C, strain rpa49, active compounds read low 0.988 | S. cerevisiae deletion strains, locus YNL250W, strain rad50, active compounds read low 1 | S. cerevisiae deletion strains, locus YNL271C, strain bni1, active compounds read low 1 | S. cerevisiae deletion strains, locus YNL298W, strain CLA4, active compounds read low 1.01 | S. cerevisiae deletion strains, locus YNL307C, strain MCK1, active compounds read low 1.01 | S. cerevisiae deletion strains, locus YNL322C, strain KRE1 (second series), active compounds read low 1.01 | S. cerevisiae deletion strains, locus YNL322C, strain KRE1, active compounds read low 1 | S. cerevisiae deletion strains, locus YNR049C, strain mso1, active compounds read low 0.995 | S. cerevisiae deletion strains, locus YNR052C, strain pop2, active compounds read low 0.999 | S. cerevisiae deletion strains, locus YOL006C, strain TOP1, active compounds read low 1.03 | S. cerevisiae deletion strains, locus YOL012C, strain htz1 0.872 | S. cerevisiae deletion strains, locus YOL147C, strain pex11, active compounds read low 1.01 | S. cerevisiae deletion strains, locus YOR001W, strain rrp6, active compounds read low 0.995 | S. cerevisiae deletion strains, locus YOR061W, strain CKA2, active compounds read low 1 | S. cerevisiae deletion strains, locus YOR069W, strain VPS5, active compounds read low 0.997 | S. cerevisiae deletion strains, locus YOR070C, strain gyp1, active compounds read low 0.995 | S. cerevisiae deletion strains, locus YOR080W, strain dia2, active compounds read low 1 | S. cerevisiae deletion strains, locus YOR083W, strain WHI5, active compounds read low 0.988 | S. cerevisiae deletion strains, locus YOR106W, strain vam3, active compounds read low 1.02 | S. cerevisiae deletion strains, locus YOR136W, strain idh2, active compounds read low 1 | S. cerevisiae deletion strains, locus YOR144C, strain elg1, active compounds read low 1.01 | S. cerevisiae deletion strains, locus YOR184W, strain ser1, active compounds read low 0.999 | S. cerevisiae deletion strains, locus YOR231W, strain MKK1, active compounds read low 1.06 | S. cerevisiae deletion strains, locus YOR265W, strain rbl2, active compounds read low 1 | S. cerevisiae deletion strains, locus YOR270C, strain vph1, active compounds read low 0.998 | S. cerevisiae deletion strains, locus YOR290C, strain snf2, active compounds read low 0.975 | S. cerevisiae deletion strains, locus YOR316C, strain cot1, active compounds read low 1 | S. cerevisiae deletion strains, locus YPL051W, strain arl3, active compounds read low 0.982 | S. cerevisiae deletion strains, locus YPL055C, strain LGE1, active compounds read low 0.986 | S. cerevisiae deletion strains, locus YPL078C, strain atp4, active compounds read low 0.996 | S. cerevisiae deletion strains, locus YPL106C, strain sse1, active compounds read low 0.982 | S. cerevisiae deletion strains, locus YPL240C, strain hsp82, active compounds read low 1 | S. cerevisiae deletion strains, locus YPL241C, strain CIN2, active compounds read low 0.997 | S. cerevisiae deletion strains, locus YPL256C, strain CLN2, active compounds read low 1.03 | S. cerevisiae deletion strains, locus YPR119W, strain clb2, active compounds read low 1.01 | S. cerevisiae deletion strains, locus YPR141C, strain kar3, active compounds read low 1.01 | S. cerevisiae deletion strains, locus YPR163C, strain tif3, active compounds read low 1.02 | S. cerevisiae deletion strains, locus YPR167C, strain met16, active compounds read low 1.01 | S. cerevisiae deletion strains, strain wtn01, active compounds read low 1.01 | S. cerevisiae strains, strain wild type, active compounds read low 0.982
